According to PubChem BioAssay AID1159580 (chemical genetic matrix, 2015):
Out of some 5,500 compounds screened, about 2,000 (36%) were called active. Another 18% or so got no clear call; they are omitted. Rule as the data show it: active = normalized growth mostly below about 0.91 (no sharp cut-off); inconclusive = no clear call, values can overlap the other calls; inactive = mostly above about 0.92. This is one part of the list.

Test: chemical genetic growth profiling, strain panel (AID 1159580);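 also: tested at 20 µM; growth read once vehicle control cultures reached saturation at 30 °C; 1 = growth at the plate median or of vehicle wells; lower values mean less growth of the strain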
Details: S. cerevisiae deletion strains, growth OD

Measured: normalized growth

CC(=O)O[C@]1(C(C)=O)CCC2C3C=C(Cl)C4=CC(=O)[C@@H]5C[C@@H]5[C@]4(C)C3CC[C@@]21C (some centres undefined)
inactive: locus YAL021C, strain ccr4, hits give low values 1.06 | locus YAL026C, strain drs2, hits give low values 1.02 | locus YAL030W, strain snc1, hits give low values 1.01 | locus YBL061C, strain skt5, hits give low values 1.01 | locus YBR009C, strain hhf1, hits give low values 0.973 | locus YBR023C, strain chs3, hits give low values 1 | locus YBR171W, strain sec66, hits give low values 1.02 | locus YBR231C, strain swc5, hits give low values 1.03 | locus YBR279W, strain paf1, hits give low values 0.997 | locus YCL011C, strain gbp2, hits give low values 0.99 | locus YCL016C, strain dcc1, hits give low values 0.992 | locus YCL061C, strain MRC1, hits give low values 1.02 | locus YCL069W, strain vba3, hits give low values 1.01 | locus YCR088W, strain abp1, hits give low values 1.01 | locus YDL005C, strain med2, hits give low values 1 | locus YDL040C, strain nat1, hits give low values 1.01 | locus YDR001C, strain nth1, hits give low values 1.01 | locus YDR069C, strain doa4, hits give low values 1.04 | locus YDR137W, strain rgp1, hits give low values 0.968 | locus YDR159W, strain sac3, hits give low values 0.946 | locus YDR195W, strain ref2 1.05 | locus YDR297W, strain sur2, hits give low values 1.02 | locus YDR334W, strain swr1, hits give low values 1 | locus YDR335W, strain msn5, hits give low values 1.01 | locus YDR392W, strain spt3, hits give low values 0.861 | locus YEL003W, strain gim4, hits give low values 1.02 | locus YEL037C, strain rad23, hits give low values 1.02 | locus YEL061C, strain CIN8 (second series), hits give low values 1.01 | locus YER015W, strain faa2, hits give low values 1 | locus YER016W, strain bim1, hits give low values 1.01 | locus YER111C, strain swi4, hits give low values 1.02 | locus YER155C, strain BEM2 (second series), hits give low values 1.05 | locus YFR010W, strain ubp6, hits give low values 1.03 | locus YGL167C, strain pmr1, hits give low values 1.03 | locus YGL173C, strain kem1, hits give low values 1.02 | locus YGL227W, strain vid30, hits give low values 0.997 | locus YGL240W, strain doc1, hits give low values 1.02 | locus YGL253W, strain hxk2, hits give low values 0.973 | locus YHR013C, strain ard1, hits give low values 1.03 | locus YHR027C, strain rpn1, hits give low values 1.01 | locus YHR030C, strain SLT2, hits give low values 1.03 | locus YHR079C, strain IRE1, hits give low values 1.02 | locus YHR142W, strain chs7, hits give low values 0.988 | locus YJL092W, strain hpr5, hits give low values 1.02 | locus YJL095W, strain BCK1 (second series), hits give low values 1.02 | locus YJL095W, strain BCK1, hits give low values 1.02 | locus YJL115W, strain asf1, hits give low values 1.01 | locus YJL129C, strain trk1, hits give low values 1.01 | locus YJL154C, strain vps35, hits give low values 1.01 | locus YJL164C, strain tpk1, hits give low values 0.992 | locus YJL166W, strain qcr8, hits give low values 1.02 | locus YJR066W, strain TOR1, hits give low values 0.997 | locus YKL160W, strain elf1, hits give low values 1.01 | locus YKR026C, strain gcn3, hits give low values 1.01 | locus YKR091W, strain srl3, hits give low values 1.01 | locus YLL001W, strain dnm1, hits give low values 1.02 | locus YLL026W, hits give low values 1.01 | locus YLL041C, strain sdh2, hits give low values 1.01 | locus YLR027C, strain aat2, hits give low values 1.02 | locus YLR113W, strain HOG1, hits give low values 1.03 | locus YLR221C, strain rsa3, hits give low values 0.982 | locus YLR258W, strain gsy2, hits give low values 1.01 | locus YLR262C, strain YPT6 (second series), hits give low values 0.977 | locus YLR320W, strain mms22, hits give low values 0.979 | locus YLR342W, strain FKS1, hits give low values 1.01 | locus YLR357W, strain rsc2, hits give low values 0.999 | locus YLR370C, strain arc18, hits give low values 1.02 | locus YLR384C, strain iki3, hits give low values 1.01 | locus YML120C, strain ndi1, hits give low values 1.02 | locus YMR058W, strain fet3, hits give low values 1.02 | locus YMR125W, strain sto1, hits give low values 1.02 | locus YMR129W, hits give low values 1.01 | locus YMR205C, strain PFK2, hits give low values 0.991 | locus YMR231W, strain pep5, hits give low values 1.01 | locus YNL071W, strain lat1, hits give low values 0.963 | locus YNL183C, strain NPR1, hits give low values 0.986 | locus YNL209W, strain ssb2, hits give low values 0.999 | locus YNL248C, strain rpa49, hits give low values 1.01 | locus YNL322C, strain KRE1 (second series), hits give low values 1.01 | locus YNR049C, strain mso1, hits give low values 1 | locus YOR001W, strain rrp6, hits give low values 1.03 | locus YOR070C, strain gyp1, hits give low values 1 | locus YOR080W, strain dia2, hits give low values 1.02 | locus YOR083W, strain WHI5, hits give low values 0.983 | locus YOR106W, strain vam3, hits give low values 1.01 | locus YOR231W, strain MKK1, hits give low values 1.02 | locus YOR265W, strain rbl2, hits give low values 1.02 | locus YOR270C, strain vph1, hits give low values 0.954 | locus YOR290C, strain snf2, hits give low values 0.995 | locus YPL051W, strain arl3, hits give low values 1.01 | locus YPL078C, strain atp4, hits give low values 1.01 | locus YPL106C, strain sse1, hits give low values 1.04 | locus YPL240C, strain hsp82, hits give low values 1.02 | locus YPL256C, strain CLN2, hits give low values 1.03
